# Source: article PMC5540273 (PLoS ONE, 2017)
# Assays:
# [1] = test system: PRKCI
# [2] = test system: PRKCE
# [3] = test system: PRKCH
# [4] = test system: PRKD1
# [5] = test system: PRKD2
# [6] = test system: PKN1
# [7] = test system: PRKCQ
# [8] = test system: PLK1
# [9] = test system: PLK2
# [10] = test system: PLK3
# 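Also: kd values determined as follow-up on hits from a single-replicate KINOMEscan panel screen.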
smiles,measurement,setting,value
O=C(c1ccc(-c2cc(-c3c[nH]nc3-c3ccccn3)ccn2)cc1)N1CCCC1 [GW792479],Kd,[1],> 10000 nM
Cl.Cl.c1ccc(-c2cc3ccncc3cc2OC2CCNCC2)cc1 [GSK1122999],Kd,[2],640 nM
same,Kd,[3],390 nM
Cc1cccc(-c2nc(Nc3ccc4[nH]nnc4c3)c3ccccc3n2)n1 [GW867587],Kd,[4],61 nM
same,Kd,[5],83 nM
COc1cc2ncnc(Nc3ccc(OCc4ccccc4Br)c(Cl)c3)c2cc1OC.Cl [GI261590],Kd,[6],> 10000 nM
same,Kd,[7],> 10000 nM
Fc1cccc(COc2ccc(Nc3ncnc4sc(-c5ccc[nH]5)cc34)cc2Cl)c1 [GW707818],Kd,[3],> 10000 nM
NC(=O)c1sc(-n2cnc3ccccc32)cc1OCc1ccccc1F [GSK1024306],Kd,[8],9.6 nM
same,Kd,[9],25 nM
same,Kd,[10],52 nM
